# Source: PubChem
# miR-21 reporter: qHTS Assay for Modulators of miRNAs and/orActivators of miR-21; HeLa miR-21 FLuc reporter, luciferase, 48 h; Potency, µM (highest dose often 38.3 µM), for the others: at the highest dose activity change, positive = activation, actives largely listed as activators; 340,000 tested, under 10 active;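 further: % of control where 0% means no effect; miR-21 action dims this reporter so a rising signal means less miR-21 action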
#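 Using DMEM plus 10% FBS, HeLa miR-21-FLuc cells are incubated with test compounds (final up to about 40uM) for 48 hours; firefly luciferase signal is then imaged following reagent-mediated lysis.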
# G9a inh: qHTS Assay for Inhibitors of Histone Lysine Methyltransferase G9a. Potency, µM (top dose mostly 102 µM), without a hit: at the highest dose activity, negative = inhibition, hits mostly inhibitors. AID 504332, 2011. Histone-lysine N-methyltransferase EHMT2 (Homo sapiens), Q96KQ7. G9a H3K9 monomethylation, AlphaScreen, 2 h. 350,000 tested, 8.8% active; further: potency means the concentration at half of the fitted maximal effect; on the % scale 0 is the no-effect control and ±100 the full control effect; nearly all actives have a fitted effect of over 75% in size
# Target sequence (Q96KQ7 913-1193 limits assumed): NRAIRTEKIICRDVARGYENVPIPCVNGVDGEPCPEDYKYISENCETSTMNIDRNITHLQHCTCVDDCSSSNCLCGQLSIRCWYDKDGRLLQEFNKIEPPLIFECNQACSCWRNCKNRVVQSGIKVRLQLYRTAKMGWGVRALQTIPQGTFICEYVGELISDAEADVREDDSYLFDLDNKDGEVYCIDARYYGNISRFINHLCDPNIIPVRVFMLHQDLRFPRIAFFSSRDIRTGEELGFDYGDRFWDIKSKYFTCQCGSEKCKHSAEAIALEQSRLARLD
#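 Using a bead-based AlphaScreen, monomethylated H3K9 product from 2 h room-temperature reactions (G9a 20 nM, peptide 500 nM, SAM 20 uM) was detected with 0.5 ug/mL rabbit anti-H3K9me1 antibody.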
# JMJD2E inh: qHTS Assay for Inhibitors of Human Jumonji Domain Containing 2E (JMJD2E) | Lysine-specific demethylase 4E (Homo sapiens), B2RXH2 | JMJD2E catalytic domain, FDH-coupled NADH fluorescence (FDH is formaldehyde dehydrogenase) | Potency, µM (top dose mostly 57.1 µM), without a hit: top-dose activity change, negative = inhibition, usual class: inhibitors | 230,000 tested, 1.6% active; active means well fitted inhibition curve with a large enough effect, not every such curve was filed as active; inconclusive means small, poorly fitted or top-dose-only effect, or another doubt; inactive means no such curve, though single readings can be large or run the other way;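 further: potency means the concentration at half of the fitted maximal effect; 0% = wells with enzyme and -100% = buffer wells without enzyme; nearly all actives have a fitted effect of over 50% in size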
# ALDH1A1 inh: qHTS Assay for Inhibitors of Aldehyde Dehydrogenase 1 (ALDH1A1); 220,000 tested, 7.3% active; Aldehyde dehydrogenase 1A1 (Homo sapiens), P00352; Potency, µM (doses to about 75.3 µM), without a hit: at the top dose activity, negative = inhibition, hits mostly inhibitors; AID 1030, 2008; Purified ALDH1A1, NADH fluorescence, propionaldehyde substrate; active means well fitted inhibition curve with a large enough effect, not every such curve was filed as active; inconclusive means small, poorly fitted or top-dose-only effect, or another doubt; inactive means no such curve, though single readings can be large or run the other way;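 further: potency means the concentration at half of the fitted maximal effect; plate controls were no enzyme wells and a reference inhibitor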
# Target sequence (P00352 whole entry, looked up): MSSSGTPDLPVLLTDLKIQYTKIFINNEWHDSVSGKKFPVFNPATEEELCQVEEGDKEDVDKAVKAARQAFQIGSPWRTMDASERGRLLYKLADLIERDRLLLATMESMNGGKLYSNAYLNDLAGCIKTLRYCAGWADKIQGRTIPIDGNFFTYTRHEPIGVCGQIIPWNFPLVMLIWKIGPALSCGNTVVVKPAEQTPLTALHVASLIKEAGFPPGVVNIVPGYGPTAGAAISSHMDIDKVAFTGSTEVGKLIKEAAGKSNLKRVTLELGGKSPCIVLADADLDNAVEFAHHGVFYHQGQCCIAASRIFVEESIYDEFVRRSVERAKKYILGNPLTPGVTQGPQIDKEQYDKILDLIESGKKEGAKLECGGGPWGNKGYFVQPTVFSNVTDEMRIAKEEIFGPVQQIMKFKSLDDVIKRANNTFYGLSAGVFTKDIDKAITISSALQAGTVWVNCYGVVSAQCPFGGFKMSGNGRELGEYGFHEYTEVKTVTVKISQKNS
# Sfp inh: qHTS Assay for Inhibitors of Bacillus subtilis Sfp phosphopantetheinyl transferase (PPTase) | 4'-phosphopantetheinyl transferase ffp (Bacillus subtilis), Q9F4F7 | Biochemical Sfp PPTase activity, qHTS | 310,000 tested, 3.5% active | Potency, µM, inactives show largest response in the series, negative = inhibition, actives largely listed as inhibitors | AID 1490, 2009;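 further: the enzyme is Sfp with the accession as filed and its product quenches rhodamine fluorescence; potency means the concentration at half of the fitted maximal effect; 0% = enzyme reaction without inhibitor and -100% = no enzyme wells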
#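 Step 1, compound plus 15 nM Sfp-PPTase, 15 min, room temperature. Step 2, add rhodamine-CoA (5 uM) and BHQ-2-YbbR (12.5 uM). Step 3, read 525/598 nm fluorescence at 0 and 30 min.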
# LMNA splice mod: qHTS Assay for Modulators of Lamin A Splicing | HeLa LMNA splicing GFP/RFP minigene ratio, 48 h | Potency, µM (titrated, usually from 46.1 µM), for the others: at the highest dose ratio change, negative = inhibition, actives largely listed as inhibitors | 200,000 tested, 0.01% active | AID 1487, 2009; active means well fitted inhibition curve with a large enough effect in the signal ratio, with a control signal flat, not every such curve was filed as active; inconclusive means small, poorly fitted or top-dose-only effect, or effect the other way, or a change in a side signal; the % refers to the signal ratio; further: potency means the concentration at half of the fitted maximal effect; on the % scale 0 is the no-effect control and ±100 the full control effect
#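 S3 HeLa cells stably expressing lamin A-EGFP splicing minigene plus DsRed2, 600 cells/well, 48 h compound exposure at 37C. Laser-scanning cytometry; analysed as GFP (500-530 nm)/RFP (575-640 nm) total intensity ratio; 0.5% DMSO vehicle.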
# Numbers without * were called inactive; u = inconclusive; x = not tested or not shown; [ ] = another dose, or the depositor's remark. Hits are enriched below; roughly 13% of the tested compounds scored in any of these assays. Unless noted, the call rests on the fitted dose curve; in most records, active means well fitted curve in the direction sought with a large enough effect; inconclusive means small, poorly fitted or top-dose-only effect, or another doubt; inactive means no such curve, though single readings can be large; an effect the other way counts as inactive or inconclusive.
SMILES,miR-21 reporter,G9a inh,JMJD2E inh,ALDH1A1 inh,Sfp inh,LMNA splice mod
CC1CC(=O)C2=C(C1)Nc1ncnn1C2c1ccccc1 (stereo unspecified),-1.5%,-24.9%[0.0925 µM],6.2%,17.8µM*,-4.4%,3.5%
CCCN1CCN(C(c2cc3cc(OCC)ccc3[nH]c2=O)c2nnnn2C2CCCCC2)CC1 (stereo unspecified),-5.3%,u,u,u,-4.5%,7.6%
CN(CC(=O)Nc1ccc(F)cc1)CC(=O)N1CCc2ccccc21,x,56.2µM*,x,x,x,x
Cc1cc(-c2nnc(SCC(=O)Nc3cccc(F)c3)n2N)n[nH]1,-9.7%,2.5%,x,x,7.4%,x
COc1ccc(C[C@H]2CN3C(=NC[C@@H]3Cc3ccccc3)N2CCNC(=O)c2ccc(C)c(Br)c2)cc1,16.5%,x,3.7%,u,31.6µM*,x
CC(Sc1nnc2ccccn12)C(=O)Nc1ccc(Cl)cn1 (stereo unspecified),0.3%,-5.7%[12.7 µM],6.0%,15.1%,8.9%,4.3%
CCCn1c(=S)[nH]c2sc3c(c2c1=O)CCCC3,-6.7%,-5.4%,x,x,11.4%,x
O=C(NCCCN1CCOCC1)c1ccc(-n2nc(C(F)(F)F)cc2-c2cccs2)cc1,24.6%,-20.8%[12.7 µM],-6.6%,9.4%,-2.5%,-4.4%
CCc1cc(C(=O)Nc2sc(C)c(CC)c2C#N)no1,-35.6%,2.51µM*,x,x,x,x
CC(=O)Nc1ccc(N2C(=O)CSC2c2cccc([N+](=O)[O-])c2)cc1 (stereo unspecified),-5.0%,0.5%,3.8%,u,19.8%,u
COc1ccccc1NC(=O)CCN1C(=O)/C(=C\c2cc(OC)c(OC)c(OC)c2)SC1=S,1.7%,-14.2%,x,x,56.2µM*,x
CCN(CC)S(=O)(=O)c1ccc(N2CCOCC2)c(NS(=O)(=O)c2ccc(C)cc2)c1,-2.0%,-12.3%,-10.0%,2.24µM*,-12.6%,u
CCOC(=O)c1c(C)oc2nc(C)nc(NCC3CCN(Cc4ccc(Cl)cc4)CC3)c12,-1.7%,-25.0%[59 µM],x,x,x,-13.0%[46 µM]
Oc1ccc(C=Nc2cccc3ccccc23)c(O)c1,-9.7%,u,x,x,-39.8%,x
COC(=O)c1cc2sc(C)cc2n1Cc1cccc(OC)c1,17.0%,62.8%[59 µM],x,x,x,x
CC(=O)c1ccccc1OCC(O)CN1CCN(CCN2C(=O)c3cccc4cccc(c34)C2=O)CC1 (stereo unspecified),28.0%,22.6%[12.7 µM],u,u,10.1%,x
Cc1cc(C(=S)N2CCOCC2)c(C)n1-c1ccc(Cl)cc1,5.2%,3.16µM*,-7.2%,22.4µM*,-9.1%,u
Cc1cc(C)n(C(=O)CSc2nc3ccccc3o2)n1,-10.8%,79.4µM*,3.8%,u,1.5%,2.9%
Cn1c2c(c(=O)n(C)c1=O)C(c1ccccc1F)C(C#N)=C(N)O2 (stereo unspecified),-21.6%,15.8µM*,u,u,-22.3%,x
C#CCOc1c(/C=C\c2nc(O)c([N+](=O)[O-])c(=O)[nH]2)cc(Br)cc1OC,-9.1%,-23.5%,x,x,-5.5%,x
CCc1nnc(NC(=O)CN2CCCC(C)C2)s1 (stereo unspecified),0.4%,24.5%,x,x,-0.9%,x
Cn1c(=S)[nH]c2sc3c(c2c1=O)CCC(C(C)(C)C)C3 (stereo unspecified),-53.8%,39.8µM*,x,x,18.7%,x
OCC[C@@H]1C[C@@H](O)[C@H](O)[C@@]2(Cc3ccccc3O2)O1,1.1%,15.8µM*,x,x,11.1%,x
COc1ccc(S(=O)(=O)N(CC(=O)Nc2ccc3c(c2)OCO3)c2ccc(C)cc2)cc1,1.4%,-43.9%[59 µM],x,x,x,x
COc1ccc(CCNC(=O)CCC(=O)n2ncc3ccc(Cl)cc32)cc1OC,-1.9%,24.3%,x,x,3.8%,x
SMILES,miR-21 reporter,G9a inh,JMJD2E inh,ALDH1A1 inh,Sfp inh,LMNA splice mod
COc1ccc(NC(=O)C(c2cc3c(cc2[N+](=O)[O-])OCO3)N2CCN(C=O)CC2)cc1 (stereo unspecified),-14.9%,-18.9%,u,u,-18.7%,-10.2%
CN(C)CCNc1cc(-c2ccncc2)nc2ccccc12,24.7%,22.4µM*,u,u,6.5%,-10.6%[46 µM]
COC(=O)CSc1nc2sc3c(c2c(=O)n1-c1ccccc1)C(C)CCC3 (stereo unspecified),-7.5%,3.4%[59 µM],x,x,x,x
CC(C)n1c(=O)[nH][nH]c1=S,-1.6%,0.891µM*,3.16µM*,0.794µM*,8.91µM*,x
O=C(CCN1C(=O)/C(=C/c2ccccc2Cl)SC1=S)Nc1ccccn1,-0.4%,7.94µM*,x,x,15.3%,x
COc1ccc(-c2csc3ncnc(N4CCN(C(=O)c5ccco5)CC4)c23)cc1,x,50.1µM*,x,x,x,x
Cc1cc(Nc2ccccc2)n(-c2ccc(Br)cc2)n1,12.6%,50.1µM*,-4.3%,-15.5%,2.3%,-5.4%
Cc1ccc2c(=O)c(C(=O)c3ccccc3)cn(CC(=O)Nc3ccccc3C)c2n1,-1.3%,-21.9%[59 µM],x,x,x,8.1%[46 µM]
CC(C)OC(=O)CC1C(=O)NCCN1C(=S)NC(=O)c1cccs1 (stereo unspecified),-1.0%,44.7µM*,-5.5%,u,56.2µM*,7.2%[46 µM]
CN(Cc1ccccc1)C(=O)CC(=O)N(C)Cc1ccccc1,-21.5%,2.5%,x,x,13.3%,x
Cc1cc(C)n(-c2nc3cc(Cl)ccc3nc2N2CCN(c3ccccc3F)CC2)n1,5.0%,102.6%[59 µM],x,x,x,u
Cc1ccc(C(=O)NCCN2C3=NC[C@@H](Cc4ccccc4)N3C[C@H]2Cc2ccc(O)cc2)cc1Br,22.6%,-13.5%[59 µM],0.6%,-14.0%,44.7µM*,x
CCCCC12CN3CC(C)(CN(C1)C3c1c[nH]c3ccccc13)C2=O (stereo unspecified),11.3%,u,x,x,x,x
